Data published in PubChem BioAssay (NCATS).
A number with no mark means an inactive call. Records with an inconclusive call do not appear. The source made the active and inactive calls. Calls come from the whole dose curve; as a rule, active = well fitted curve in the direction sought with a large enough effect; inconclusive = small, poorly fitted or top-dose-only effect, or another doubt; inactive = no such curve, though single readings can be large; an effect the other way counts as inactive or inconclusive.

The molecules below were run against Cytochrome P450 3A4 (Homo sapiens) (UniProt P08684) (assay: qHTS Assay for Activators of Cytochrome P450 3A4 (AID 885; note: nearly all actives have a fitted effect of over 65% in size)). Conditions: recombinant CYP3A4, Luciferin-PPXE luminescence, 60 min; series mostly up to 57.1 µM; activity change, positive = activation: at the top concentration.
Cytochrome P450 3A4 (Homo sapiens), sequence (P08684 whole entry, looked up): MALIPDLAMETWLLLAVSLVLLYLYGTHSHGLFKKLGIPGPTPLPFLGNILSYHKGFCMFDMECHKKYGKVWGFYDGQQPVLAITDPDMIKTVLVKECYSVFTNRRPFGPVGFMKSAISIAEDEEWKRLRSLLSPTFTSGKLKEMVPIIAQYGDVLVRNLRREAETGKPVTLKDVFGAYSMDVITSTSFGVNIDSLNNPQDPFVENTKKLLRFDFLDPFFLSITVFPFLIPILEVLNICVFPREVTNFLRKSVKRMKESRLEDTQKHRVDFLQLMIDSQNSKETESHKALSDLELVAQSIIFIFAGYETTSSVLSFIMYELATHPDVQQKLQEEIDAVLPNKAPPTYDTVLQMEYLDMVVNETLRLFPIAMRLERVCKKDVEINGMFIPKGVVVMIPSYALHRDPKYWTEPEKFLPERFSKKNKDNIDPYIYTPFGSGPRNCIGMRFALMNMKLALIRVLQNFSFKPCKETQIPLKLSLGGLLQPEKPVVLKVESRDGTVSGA
How it was run: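 20nM CYP3A4 + 25uM Luciferin-PPXE (=KM), 200mM KPO4; cpd 10 min RT; NADPH regen, 60 min RT; stop w/ detection buffer, 20 min; luminescence. Normalized to 57 uM ketoconazole.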
`CCC/C=C(\CCC)C(NS(=O)(=O)CC12CCC(CC1=O)C2(C)C)c1ccc(C(=O)OC)cc1` (stereo not drawn) was tested, and the “activity change, positive = activation” value was -85.2%. For `CC(C)(C)C(=O)NC(c1ccc(Cl)cc1)[C@]1(C)C[C@H]1C1CCCCC1` (stereo partly drawn), the “activity change, positive = activation” value was -60.2%. For `CCCC[C@@H]1C[C@H]1C(NC(=O)Cc1ccccc1)c1ccc(-c2ccccc2)cc1` (stereo partly drawn), the “activity change, positive = activation” value was -59.5%.

Each molecule was assayed against Cytochrome P450 2D6 (Homo sapiens) (UniProt P10635) (assay: qHTS Assay for Inhibitors and Substrates of Cytochrome P450 2D6 (AID 891; note: potency is the fitted concentration of half-maximal effect; nearly all actives have a fitted effect of over 60% in size)). Conditions: recombinant CYP2D6, luciferin-ME EGE luminescence; series mostly up to 57.1 µM; activity change, negative = inhibition: at the top concentration.
Cytochrome P450 2D6 (Homo sapiens), sequence (P10635 whole entry, looked up): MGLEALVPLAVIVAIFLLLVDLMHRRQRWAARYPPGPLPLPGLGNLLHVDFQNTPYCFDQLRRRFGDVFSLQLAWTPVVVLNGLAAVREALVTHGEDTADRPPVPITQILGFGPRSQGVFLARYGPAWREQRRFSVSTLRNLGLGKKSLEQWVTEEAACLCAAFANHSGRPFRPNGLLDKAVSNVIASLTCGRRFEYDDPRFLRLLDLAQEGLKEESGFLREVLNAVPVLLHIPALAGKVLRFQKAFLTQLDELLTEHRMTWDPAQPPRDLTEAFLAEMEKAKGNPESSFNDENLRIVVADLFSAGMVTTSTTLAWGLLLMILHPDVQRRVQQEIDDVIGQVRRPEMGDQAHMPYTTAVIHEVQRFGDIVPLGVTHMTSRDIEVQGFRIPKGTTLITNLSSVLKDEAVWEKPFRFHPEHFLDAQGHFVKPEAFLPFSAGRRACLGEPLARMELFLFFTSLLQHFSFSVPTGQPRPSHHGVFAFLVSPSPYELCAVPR
How it was run: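 Human CYP2D6 (5 nM) with 30 uM Luciferin-ME EGE (at Km) in 100 mM KPO4, compound preincubated 10 min, then NADPH regeneration system for 60 min at room temperature. Luciferin read by luminescence; normalized to 1.43 uM quinidine.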
In the case of `COc1ccc2nc3c(c([Si](C)(C)C(C)(C)C)c2c1)Cn1c-3cccc1=O`, the Potency is reported as 2000 nM (active). For `CCCC[C@H]1C[C@@H]1[C@@H]1N(P(=O)(c2ccccc2)c2ccccc2)[C@](CO)(c2ccccc2)CC12CC2`, the Potency was 2510 nM (active). For `CCC/C=C(\CCC)C(NS(=O)(=O)CC12CCC(CC1=O)C2(C)C)c1ccc(C(=O)OC)cc1` (stereo not drawn), the Potency was 5010 nM (active).

What follows are molecules tested against Cytochrome P450 2C19 (Homo sapiens) (UniProt P33261) (assay: qHTS Assay for Inhibitors and Substrates of Cytochrome P450 2C19 (AID 899; note: potency is the fitted concentration of half-maximal effect; nearly all actives have a fitted effect of over 60% in size)). Conditions: recombinant CYP2C19, luciferin-H EGE luminescence; series mostly up to 57.1 µM; activity, negative = inhibition: at the top concentration.
Cytochrome P450 2C19 (Homo sapiens), sequence (P33261 whole entry, looked up): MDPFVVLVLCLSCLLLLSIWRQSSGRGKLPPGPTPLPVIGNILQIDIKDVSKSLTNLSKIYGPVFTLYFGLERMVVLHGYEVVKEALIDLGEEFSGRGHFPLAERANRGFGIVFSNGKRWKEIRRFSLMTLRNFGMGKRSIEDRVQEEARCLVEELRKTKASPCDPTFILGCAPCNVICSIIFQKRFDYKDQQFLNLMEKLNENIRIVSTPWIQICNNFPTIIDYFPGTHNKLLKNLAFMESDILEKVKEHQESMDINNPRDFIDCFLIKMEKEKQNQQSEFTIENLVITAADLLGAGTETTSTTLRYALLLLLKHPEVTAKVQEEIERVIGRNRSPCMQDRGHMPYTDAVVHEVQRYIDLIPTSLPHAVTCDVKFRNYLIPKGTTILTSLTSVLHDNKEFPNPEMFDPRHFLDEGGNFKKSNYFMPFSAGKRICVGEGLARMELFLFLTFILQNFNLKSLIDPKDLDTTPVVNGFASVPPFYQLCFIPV
How it was run: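 In 50mM KPO4, the reaction held 5nM enzyme and KM-level (10uM) Luciferin-H EGE; it ran 60 min at 37C after NADPH regeneration and a 10 min compound preincubation. Luminescence values were scaled to 57uM ketoconazole as complete inhibition.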
With `CCCC/C=C/C(NC(=O)c1cccs1)c1ccccc1` (stereo not drawn) the Potency was 1580 nM (active). For `COC(=O)[C@@]1(Cc2ccccc2)[C@H]2c3cc(C(=O)N(C)C)n(Cc4ccsc4Br)c3C[C@H]2CN1C(=O)c1ccccc1`, the Potency was 2000 nM (active). In the case of `CCCC[C@@H]1C[C@H]1C(NC(=O)c1ccccc1)c1ccc(Cl)cc1` (stereo partly drawn), the Potency is reported as 631 nM (active). `COC(=O)[C@@]1(Cc2ccc(F)cc2)[C@H]2c3cc(C(=O)N4CCCC4)n(CCc4ccc(OC)c(Br)c4)c3C[C@H]2CN1C(=O)c1ccccc1` was tested, and the Potency was 5010 nM (active). `CCCC[C@@H]1C[C@H]1C(NC(=O)c1cccs1)c1ccccc1C(F)(F)F` (stereo partly drawn) was tested, and the Potency was 631 nM (active). For `COc1ccc2nc3c(c([Si](C)(C)C(C)(C)C)c2c1)Cn1c-3cccc1=O`, the Potency was 2000 nM (active). With `C=C1C(=O)C=C2CN(C(=O)c3ccccc3)[C@@](Cc3ccc(F)cc3)(C(=O)OC)[C@@H]12` the Potency was 5010 nM (active).
